Reference: PubChem BioAssay (NCI)
About 79,000 compounds went through this panel and 15% of them were active in at least one assay; those are over-represented in the sample as a whole. Values without a mark were called inactive. Active and inactive are the calls of the source. No stated cut-off is given here; in the data, active means growth inhibition above about 70%; inactive means the rest. Where a SMILES comes first, the peptide text is derived from it.

Test: NCI Yeast Anticancer Drug Screen. Data for the mlh1 rad18 strain (AID 175)
Settings: S. cerevisiae mlh1 rad18 strain growth inhibition; at 50.0 µM; hits give high values
Protocol: Growth inhibition of yeast strains with defined genetic alterations is measured as a screen for potential anti-cancer activity. Selected strains with alterations in DNA damage repair or cell cycle control were exposed to compounds and growth inhibition was measured relative to vehicle treated controls. The strain used in this assay is mlh1 rad18

Row | SMILES | growth inhibition
1 | CC(C)CC(NC(=O)c1ccccc1C(=O)O)C(N)=O (stereo not given) | -19%
2 | Cn1c2c(c3ccccc31)C(=O)CC2(C)C | 2.15%
3 | CCOc1ccccc1/C=C/C(=O)O | -21.4%
4 | CN(C)c1ccc(-c2nc(N)nc3c2CCCC3)cc1 | -34.2%
5 | CCCCNC(=O)C1C(=O)N(CCCC)C(=O)/C1=N\N (stereo not given) | 12.8%
6 | O=C(NC(Cc1c[nH]c2ccccc12)C(=O)O)C(=O)c1c[nH]c2ccccc12 (stereo not given) | 4.2%
7 | CC(=O)/C=C\c1cc(C)ccc1O | 12.6%
8 | Cc1n(Cc2ccccc2)nc2sc(N)n[n+]12 | -6.95%
9 | CCNC(CC(N)=O)C(=O)O (stereo not given) | -11.6%
10 | O=C(O)c1ccnc2c(S(=O)(=O)O)cccc12 | 12.4%
11 | CC(C)/C=C1\CCC(CN(C)C)C1=O (stereo not given) | 85.8% (active)
12 | CCOC(=O)CC1(C)OCCO1 | 28%
13 | O=C(O)c1ccc(Nc2nc3ccccc3nc2-c2cccs2)cc1 | -9.7%
14 | COC(=O)C(CCC1(C)OCCO1)=[N+]=[N-] | -16%
15 | O=C(OC1CCCC1)c1ccccc1 | -2.2%
16 | CCOC(=O)c1cc2c(oc1=O)-c1cc(C)ccc1OC2C (stereo not given) | 11.1%
17 | CC1OC(OCC2COC(O)(Oc3c(-c4ccc(O)c(O)c4)oc4cc(O)cc(O)c4c3=O)C(O)C2O)C(O)C(O)C1O (stereo not given) | 13.9%
18 | CCOC(=O)CNc1nc(Cl)nc(NCC(=O)OCC)n1 | 1.4%
19 | NC(Cc1c[nH]c2ccc(Br)cc12)C(=O)O (stereo not given) | -38.1%
20 | CC(=O)Oc1cc(C=O)ccc1O | -7.6%

Row | SMILES | growth inhibition
21 | Nc1cnc(N)nc1 | -17.2%
22 | O=C1C(=C(c2ccc([N+](=O)[O-])cc2)N2CCOCC2)C(=O)c2ccccc21 | 10.3%
23 | CCN(CC)CCO/N=C(\c1ccccc1)c1ccccn1 | 1.2%
24 | O=C(NC/C=C/Br)NC1CCNc2ccccc21 (stereo not given) | 23%
25 | CCOc1cc[n+](C)c2ccc(C)cc12 | 26.7%
26 | COc1cc(C)cc2c(-c3c(O)cc(O)c4c3CC(C)N[C@H]4C)cc(-c3cc(-c4c(O)cc(O)c5c4CC(C)N[C@H]5C)c4cc(C)cc(OC)c4c3O)c(O)c12 (stereo not given in full) | 16.5%
27 | CC(C)CC(NC(=O)C(NC(=O)C(N)C(C)O)C(C)C)C(=O)O (stereo not drawn) (H-Thr-Val-Leu-OH; configuration not given here) | -1.5%
28 | CCC(=O)N1CCN(C(=O)CC)CC1 | -2.25%
29 | CC(C)=CCCC(=O)C(c1nc2nnc(N)n2[nH]c1=O)c1nc2nnc(N)n2[nH]c1=O | -7.55%
30 | O=C1NN(c2ccccc2)C(=O)C2C3c4ccccc4C(c4ccccc43)C12 (stereo not given) | 2.85%
31 | COC(=O)C1=C(C)NC(C)=C(C(=O)OC)C1c1cccc(N=O)c1 | 78.2% (active)
32 | CCC(/C=N/Nc1ccc([N+](=O)[O-])cc1[N+](=O)[O-])(CC)CC | 6.8%
33 | CCN(CC)CCN(CC)CCN(CC)CC | -0.7%
34 | Nc1cc2c(cc1Br)-c1cc(Cl)c(Cl)cc1C2=O | -11.5%
35 | Nc1ncnc(N)c1NC(=O)CCCCc1ccccc1 | -5.9%
36 | COC1OC2COC(c3ccccc3)OC2C(OS(=O)(=O)c2ccc(Br)cc2)C1OS(=O)(=O)c1ccc(Br)cc1 (stereo not given) | 21.6%
37 | COc1ccc(-c2cc(-c3cc(-c4ccc(OC)cc4)on3)no2)cc1 | -1.05%
38 | Cc1c(F)c(F)c(-c2c(F)c(F)c(C)c(F)c2F)c(F)c1F | 0.1%
39 | Cc1ccc(S(=O)(=O)Oc2nc3ccccc3nc2N(S(=O)(=O)c2ccc(C)cc2)S(=O)(=O)c2ccc(C)cc2)cc1 | 17.7%
40 | CCCCCCCC(=O)Nc1ccc(-n2c(=O)cc(C)n2C)cc1 | 14.1%
